Data on 40 compounds can be found in ChEMBL document CHEMBL1157539, “Thousands of chemical starting points for antimalarial lead identification” (Nature, 2010).

The test deals with Plasmodium falciparum. The test can be described thus: GSK_TCMDC: Inhibition of Plasmodium falciparum Dd2 in whole red blood cells, using parasite LDH activity as an index of growth. Test compounds present at 2uM. The format is functional.
Take `N#Cc1ccc(Sc2nnc(-c3ccccc3Cl)n2CC2CCCCC2)cc1[N+](=O)[O-]`: the Inhibition (in general, the share of the control response that was lost under treatment) is on record as 34%. For `Nc1cccc(CNCc2cccc(-c3cccc(-c4nc5ccccc5[nH]4)c3)c2)c1.O=C(O)C(F)(F)F` the value was 84%.

In turn, `COc1ccc(Cc2nc3c(n2C(C)=O)SC(c2ccc(Cl)c(Cl)c2)=NN3C(C)=O)cc1` had an Inhibition of 22%. In the case of `O=C(Nc1ccc(C(F)(F)F)cc1)c1ccc(NCCCN2CCCCCC2)c([N+](=O)[O-])c1` it was 98%; in that of `COc1c(C2CCN(CCCCNC(=O)c3ccc(-c4ccc(C#N)cc4)c(O)c3)CC2)ccc2c1CCCC2.Cl`, 78%. Turning to `NCC(NC(=O)c1ccc(-c2c[nH]c3ncccc23)s1)c1ccccc1.O=CO` (stereo not given), the Inhibition worked out at 87%. In the case of `COc1ccccc1C1CCN(C2CCC(NC(=O)/C=C/c3cc(C(F)(F)F)ccc3F)CC2)CC1` (stereo not given) it was 32%; in that of `COc1ccc(C)cc1NC(=O)CSc1nc2cccnc2n1C1CCCCC1`, 78%. With `COc1ccc(CCc2ccc(-c3c(C)[nH]c(C)c(Cl)c3=O)cc2)cc1OC`, the Inhibition is recorded as 97%. `O=C(NCCCN1CCC(Cc2ccccc2)CC1)c1cc2c(Cl)nc3ccccc3c2s1` gave an Inhibition of 40%. Take `O=C(COc1ccc(Cl)c(Cl)c1)NCCCCCN1CCCN(C(=O)Nc2cc(Cl)cc(Cl)c2)CC1.O=C(O)C(F)(F)F`: the Inhibition is 1%.

`Cc1cccc2nc(-c3ccc(-c4cccc(NC(=O)NCc5ccc(F)cc5)c4)cc3)[nH]c12` registered an Inhibition of 100%. Consider `CNCC(C)(C)c1nc(-c2ccc(Cl)c(O)c2)c(-c2ccncc2)[nH]1.Cl`, for which the Inhibition is on record as 96%. For `Cl.c1ccc2ncc(CNCCCCCCCCNCc3cnc4ccccc4c3)cc2c1` the value was 4%; for `c1ccc2[nH]c(CN(Cc3nc4ccccc4[nH]3)Cc3nc4ccccc4[nH]3)nc2c1`, 86%.

`Cn1cc(C2CCN(CCCCNC(=O)c3ccc(C(=O)Nc4ccc(C#N)cc4)cc3)CC2)c2ccccc21`: the Inhibition turned out to be 58%. For `CC(C)NC[C@@H](O)[C@H](Cc1ccccc1)NC(=O)c1cc2c3c(c1)c(C(C)C)cn3CCS(=O)(=O)N2C.O=CO` the value was 99%.

`Nc1nc(N)c2c(Cc3ccc(Br)cc3)cccc2n1` yielded an Inhibition of 20%. `COc1ccc2[nH]ccc(=NN=Cc3cccc(C)n3)c2c1` registered an Inhibition of 99%.

On to `COc1ccccc1C1CCN(C2CCC(NC(=O)/C=C/c3cccc(C(F)(F)F)c3)CC2)CC1` (stereo not given), for which the Inhibition was 34%. In the case of `CCOC(=O)C(CO)NC(=O)c1ccc([N+](=O)[O-])o1` (stereo not given) it was 2%; in that of `NC12CC3CC(CC(C3)C1)C2` [AMANTADINE], 0%; in that of `C=CCNC(=O)CCCNC(=N)N.Cl`, 12%. For `COc1ccc(C=NN=c2cc[nH]c3ccccc23)c2ccccc12` the value was 98%; for `O=C(Nc1ccc(C(=O)Oc2ccc(-c3ccccc3)cc2)cc1)N[C@@H](Cc1ccc(O)cc1)C(=O)NC1CCN(Cc2ccc(O)cc2)C1.O=C(O)C(F)(F)F` (stereo not given in full), 60%; for `Cc1cc(NC(=O)c2sc3ccccc3c2O)no1`, 25%.

The compound `CCCCCc1cnc2nc(N)nc(N)c2c1C.Cl` gave an Inhibition of 23%. For `CN1CCN(Cc2nc(-c3ccc4c(Nc5ccc(Oc6ccccc6)cc5)ccnc4c3)cs2)CC1` the value was 99%; for `CCCCCC(C)C(C)c1cc(O)c2c(c1)OC(C)(C)CC2=Cc1ccncc1` (stereo not given), 78%; for `COc1ccc2nccc([C@@H](O)CN3CCC(NCc4cc5c(Cl)cc(Cl)cc5[nH]4)CC3)c2c1.O=C(O)C(=O)O`, 86%.

On to `CCCNCc1ccc(-c2ccc(CN(CCOC)C(=O)CC3CCCC3=O)cc2)nc1.O=C(O)C(F)(F)F` (stereo not given), for which the Inhibition is 9%. For `c1ccc(CN2CCCN(c3ccc4c(c3)CCN(Cc3ccc(-c5ncc[nH]5)cc3)CC4)CC2)cc1`, the Inhibition was 73%. `Br.Oc1cccc(CCNCCCCCCNCCc2ccc(Cl)cc2)c1` had an Inhibition of 0%.

In the case of `CO/C(=C\C=C\c1cc2cc(Cl)c(Cl)cc2[nH]1)C(=O)NCCCN1CCN(c2cccc(CCO)c2)CC1`, the Inhibition was found to be 32%. For `CC(=O)Oc1c(C2CCN(CCCCNC(=O)c3ccc(-c4ccc(C#N)cc4)cc3)CC2)ccc2c1CCCC2` the value was 52%. For `CC(=O)Oc1cc(C)ccc1C1CCN(CCCCNC(=O)c2ccc(-c3ccc(C(F)(F)F)cc3)cc2)CC1` the value was 94%; for `O=C(NCCNc1ccnc(Nc2ccc(F)cc2)n1)Nc1ccc2c(c1)OCO2`, 3%.

Turning to `COCCNCc1ccc(-c2cccc(CNC3CCN(Cc4ccccc4)CC3)c2)cc1.O=C(O)C(F)(F)F`, the Inhibition was 100%.

`O=C(CCc1c[nH]cn1)Nc1ccc(-c2ccc(-c3nc4ccccc4[nH]3)cc2)cc1` yielded an Inhibition of 70%.

In turn, `CCNc1cc(C(=O)N[C@@H](Cc2ccccc2)[C@H](O)CNC(C)CC(C)C)c(F)c(N2CCCCS2(=O)=O)c1.O=CO` (stereo not given in full) came in with an Inhibition of 66%.
